Compound activity (PubChem BioAssay)
The entries come from a sample that favours hits as a whole.
Tgondii IFNg = blocks Toxoplasma gondii growth in the presence of IFN-gamma | Toxoplasma gondii growth in IFN-gamma-treated host cells; active compounds read low | AID 1259416 | activity change, negative = inhibition, % (concentration not given with the values) | actives 3.8% (n = 69,000); in the data active means activity change below about -70%, passing the limit was not always enough;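 further: host cells are HeLa cells infected with Toxoplasma gondii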
Of the large screens only hits and unclear results are named; the others gave an inactive call.

COCCNC(=O)C1CN(c2ncccn2)Cc2ccnn2C1 (stereo unspecified)	none
c1ccc(CN2CCC(N3CC(c4cccnc4)C3)CC2)cc1	none
Clc1cc(CN2CCSCC2)c(Cl)s1	none
CCn1c(C2CCCN(Cc3cccc4nonc34)C2)n[nH]c1=O (stereo unspecified)	none
CCc1nccc(-c2c(-c3ccccc3)ncn2CC2(CO)CCOCC2)n1	Tgondii IFNg -82.6
COCCNc1c(C(=O)OC)c(=O)[nH]c2ccc(F)cc12	none
Nc1nc(=O)n([C@@H]2O[C@H](CO)[C@@H](O)[C@@H]2F)cc1I	none
COc1ccc(C(=O)N2CCN(c3cccc(C(F)(F)F)c3)CC2)cc1OC	Tgondii IFNg -79
CCc1ccc(-c2c(-c3ccccc3)ncn2CCS(C)(=O)=O)nc1	none
CCOc1ccccc1-c1nc(Cn2nnc(C(=O)Nc3ccccc3OC)c2C)c(C)o1	none
Cc1occc1C(=O)N1CCC2(CC1)CN(c1cccnc1)C(=O)CO2	none
Cc1ccc(S(=O)(=O)Nc2ccc3c(c2)CCC(=O)N3CC(C)C)c(C)c1	Tgondii IFNg -86
OC1(C(F)(F)F)CC(/C=C/c2ccc3c(c2)OCO3)=NN1 (stereo unspecified)	Tgondii IFNg -86.4
COc1ccc(C(=O)Nc2ccc(-c3nc(-c4ccc(C)cc4C)co3)cc2)cc1	none
CN(Cc1ncc[nH]1)C(=O)C1=NNC(=O)CC1	none
O=C1OCCCN1CCn1ccnc1-c1ccccn1	none
COc1ccc(NC(=O)c2nnn(Cc3nc(-c4ccccc4)oc3C)c2C)c(OC)c1	none
CCOc1ccccc1C(=O)Nc1ccc(S(=O)(=O)Nc2cc(C)on2)cc1	none
Cc1oc(-c2ccccc2)nc1Cn1nnc(-c2nc(-c3ccc(OC(C)C)cc3)no2)c1C	Tgondii IFNg -80
CC(Cc1cnccn1)NC(=O)c1cn(C/C=C/c2ccccc2)nn1 (stereo unspecified)	none
CC1CCN(S(=O)(=O)c2ccc3c(ccc(=O)n3CC(=O)Nc3cccc(F)c3)c2)CC1	Tgondii IFNg -81.5
Cc1cccc(C(C(=O)NCCC(=O)Nc2nccs2)N(C)C)c1 (stereo unspecified)	none
CCS(=O)(=O)c1ccc(-c2cc(N)nc3[nH]ccc23)s1	none
Cc1cc(CN(C)C(=O)c2cc(CN3CCC(Cc4ccccc4)CC3)on2)on1	none
O=C1CC(c2ccccc2)=NN1c1ccccc1	none
Cc1nn(C(=O)Nc2cccc(Cl)c2)c(C)c1Cc1csc2ccc(Cl)cc12	Tgondii IFNg -84.9
CCc1nc(-c2c(-c3ccccc3)ncn2CCn2cc(C)nn2)c(C)[nH]1	none
C[C@@H]1CCCCO[C@H](CN(C)S(=O)(=O)c2ccccc2)[C@@H](C)CN([C@H](C)CO)C(=O)c2cc(NC(=O)Nc3ccc4c(c3)OCO4)ccc2O1	none
CCNc1ccnc(-c2cccc3[nH]ccc23)n1	none
CC(C)C(=O)NC1COC2(CCN(C(=O)Cc3ccccn3)CC2)C1 (stereo unspecified)	none
FC(F)(F)Oc1ccc(C2c3ccsc3CCN2Cc2ccccc2)cc1 (stereo unspecified)	none
CN(Cc1ccccc1)Cc1cc(C(=O)NC2C=CS(=O)(=O)C2)no1 (stereo unspecified)	none
COc1ccc(S(=O)(=O)N(C)C[C@H]2OCCCC[C@H](C)Oc3ccc(NC(=O)Cc4ccccc4)cc3C(=O)N([C@@H](C)CO)C[C@H]2C)cc1	none
COc1ccccc1-c1nc(Cc2noc(-c3ccccn3)n2)c(C)o1	none
CC1(C)C(=O)N=C2c3ccccc3C(=O)C(=O)C21 (stereo unspecified)	Tgondii IFNg -87.9
Clc1ccc(-c2nnc(-c3nc(NCc4ccccc4)c4ccccc4n3)o2)cc1	none
O=C(CCCCCCC(=O)Nc1cccnc1)NO	Tgondii IFNg -84
O=C(O)CCC(=O)CCC(=O)c1cccs1	none
CCCN1CC(c2n[nH]c(CCc3ccccc3)n2)CCC1=O (stereo unspecified)	none
Cc1c(-c2nccn2CCc2nc(-c3cccnc3)no2)oc2ccccc12	none
O=C(c1ccccc1F)N1C[C@@H]2OCCN(c3ncccn3)[C@H]2C1	none
O=C(Nc1cccc(OCCN2CCOCC2)c1)c1csc2c1CCCC2	none
COC(=O)c1c(NC(C)c2ccccc2)c2cccc(Cl)c2[nH]c1=O (stereo unspecified)	none
CCC(=O)N1CCCC(c2cnc(Nc3nccs3)cn2)C1 (stereo unspecified)	none
O=C(c1cnn2ccccc12)N1C[C@H]2OC(=O)N(Cc3ccccn3)[C@H]2C1	none
Cc1csc2ncnc(-c3cccc4[nH]ccc34)c12	Tgondii IFNg -74
Cc1ccc(CN2CCc3c(nnn3C)C2COCC2CC2)o1 (stereo unspecified)	none
Cc1oc(-c2ccc(C(=O)N(C)Cc3ccccc3)cc2)nc1CN1CCN(c2ccccc2)CC1	Tgondii IFNg -94
CCN1c2cc(C)ccc2-n2cccc2C12CCN(S(=O)(=O)c1ccccc1Cl)CC2	Tgondii IFNg -78
CN(C)CC1(O)CCCN(C(=O)CCOc2ccccc2)C1 (stereo unspecified)	none
COc1cc(C)c(-c2csc(NC(=O)c3cc(C(C)C)c4nncn4n3)n2)cc1C	none
COc1ccc(CN2CCN(C(=O)c3nc4ccccc4s3)CC2=O)cc1	none
Cc1ccc(C)c(-c2[nH]ncc2CN(C)C(C)C(=O)N(C)C)c1 (stereo unspecified)	none
CO[C@H]1CN(C)C(=O)c2cc(NC(=O)c3nc4ccccc4s3)ccc2OC[C@H](C)NC[C@H]1C	Tgondii IFNg -111
O=C(c1n[nH]c2c1CCCCCC2)N1CCCN(c2ccccn2)CC1	none
Cc1ccc(Nc2nc(C(=O)NCc3ccc(N(C)C)cc3)nc3ccccc23)cc1	none
COc1ccc(-n2ncc(NC(=O)Nc3ccc(OC(F)(F)F)cc3)c2C)cc1	none
CC(C)Nc1n[nH]c2nc(C3CCN(C(=O)C(C)C)CC3)cc(C(F)(F)F)c12	none
CC(C)OCC12CCCOC1CCN(C(=O)Cc1ccsc1)C2 (stereo unspecified)	none
CC(C)(C)SCCNC(=O)c1cccs1	none
CC(C)[C@@H]1COCc2cnnn2CCC[C@@H](C)C(=O)N1	none
Cn1cc(C2=C(c3cn(CCCSC(=N)N)c4ccccc34)C(=O)NC2=O)c2ccccc21	Tgondii IFNg -77
